SMILES strings stand for the structures. Compounds without any hit were thinned out: in the full panel of roughly 83,000, 20% have a hit.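 Compound tested at a single concentration for 48 hours in 96-well plates; a percent growth value below 10 was scored as active.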 A number with no mark means an inactive call. The source made the active and inactive calls.

The results in this text go back to PubChem BioAssay (NCI).

What all share (experiment): NCI-60 one-dose screen, 48 h (100 = growth as untreated, 0 = no growth, -100 = all killed)
Common to all, as to details: 10 µM unless noted

In test [1] the test system is NCI-H23 lung.
In test [2] the test system is NCI-H226 lung.
Test [3] has as its system NCI-H322M lung.
Test [4] has as its system HOP-62 NSCLC.
The test system of test [5] is NCI-H460 lung.
In test [6] the test system is NCI-H522 lung.
For test [7], the system named is A549/ATCC NSCLC.
For test [8], the system named is 786-0 renal.
The subject of test [9] is COLO 205 colon.
The test system of test [10] is DU-145 prostate.
The test system of test [11] is K-562 leukemia.
Test [12] concerns MALME-3M melanoma.
The test system of test [13] is MDA-MB-231 breast.
Test [14] concerns RXF 393 renal.
Test [15] relates to SF-268 CNS.
Test [16] deals with SF-295 CNS.
Test [17] has as its system SF-539 CNS.
The test system of test [18] is UACC-257 melanoma.
The subject of test [19] is M14 melanoma.

In the case of `Fc1cc2[nH]ncc2c2c3c(c(-c4cn[nH]c4C(F)(F)F)nc12)C1CCC3C1` (stereo not drawn), the growth in test [1] was -4.72% (active); in test [2], 4.86% (active); in [3], 0.591% (active); in test [4], -19.4% (active); in test [5], 1.8% (active); in test [6], -2.89% (active). Besides, the growth was -6.2% (active) in test [7]; 2.72% (active) in test [8]; -74.7% (active) in test [9]; 4.96% (active) in [10]; 19.4% in [11]; 9.41% (active) in test [12]. Moreover, the growth in test [13] was -5.18% (active); in test [14], -89.8% (active); in [15], 3.13% (active); in test [16], 8.79% (active); in test [17], -32.4% (active); in [18] it was 0.635% (active). Moreover, the growth in test [19] is -6.09% (active).
`Nc1cc(Cl)cc2cccnc12`: the growth was 88.6% in test [1]; 81.4% in test [2]; 116% in test [3]; 95.5% in test [4]; 112% in test [5]; 96.7% in [6]. Further, the growth was 111% in test [7]; 109% in test [8]; 124% in test [9]; 109% in test [10]; 98.1% in [11]; 122% in test [12]. Besides, the growth in test [13] is 95.8%; in [14], 112%; in test [15], 88%; in test [16], 114%; in [17], 98%; in test [18], 127%. Also, the growth in [19] was 115%.
Take `O=S(=O)(NCc1ccccc1)c1ncnc2nc[nH]c12`: the growth in test [1] was 106%; in test [2], 99.4%; in [3], 109%; in test [4], 103%; in test [5] it was 117%; in test [6] it was 95.5%. In addition, the growth was 86.5% in [7]; 107% in [8]; 109% in [9]; 111% in [10]; 97.1% in [11]; 117% in test [12]. For the same compound, the growth is 107% in test [13]; 114% in test [14]; 110% in [15]; 104% in test [16]; 98.1% in test [17]; 92.7% in test [18]. In test [19], the growth was 108%.
For the compound `N#CCCc1c[nH]c2ccccc12`, the growth was 105% in [1]; 90.3% in test [2]; 94.1% in test [3]; 82% in test [4]; 97.7% in test [5]; 94.6% in [6]. In addition, the growth in test [7] was 89%; in [8], 104%; in test [9], 99.5%; in test [10], 107%; in test [11] it was 85.4%; in test [12] it was 98.9%. Also, the growth was 97.1% in test [13]; 107% in test [14]; 91% in test [15]; 98.3% in test [16]; 95.9% in test [17]; 90.9% in [18]. For the same compound, the growth in test [19] is 94.7%.
On to `CC(C)[C@H]1CCC2=C3CC[C@]45OC(=O)[C@@]6(CCC(C)(C)C[C@H]64)CC[C@@]5(C)[C@]3(C)CC[C@@]21C`, for which the growth was 54.4% [100 µM] in [1]; 68.4% [100 µM] in [2]; 94.5% [100 µM] in test [3]; 76.3% [100 µM] in test [4]; 71.8% [100 µM] in test [5]; 55.7% [100 µM] in test [6]. For the same compound, the growth in [7] was 67.1% [100 µM]; in test [8], 69.3% [100 µM]; in [9], 97% [100 µM]; in test [10], 83.3% [100 µM]; in test [11] it was 45.3% [100 µM]; in test [12] it was 91.6% [100 µM]. Besides, the growth in [13] is 61.2% [100 µM]; in [14], 78.6% [100 µM]; in test [15], 75.6% [100 µM]; in test [16], 88.7% [100 µM]; in test [17], 71.6% [100 µM]; in [18] it was 77.1% [100 µM]. Further, in test [19], the growth was 86.3% [100 µM].
Take `O=C1NC(=O)c2cc([N+](=O)[O-])cc3cccc1c23`: the growth in test [1] was 97.6%; in [2] it was 106%; in [3] it was 89%; in [4], 121%; in test [5] it was 98.5%; in test [6], 77.5%. For the same compound, the growth in test [7] was 89.7%; in test [8], 98.6%; in [9], 105%; in [10] it was 106%; in [11], 131%; in test [12], 107%. Further, the growth in test [13] was 100%; in [14], 98.2%; in test [15], 98%; in test [16] it was 114%; in test [17] it was 105%; in test [18], 76.7%. For the same compound, the growth in test [19] was 93.3%.
With `C#C[C@]1(O)CC[C@H]2[C@@H]3CC=C4c5nc(Nc6ccccc6[N+](=O)[O-])sc5CC[C@]4(C)[C@H]3CC[C@@]21C`, the growth in test [1] was 86.5%; in test [2] it was 80.9%; in test [3], 72.9%; in [4] it was 69.2%; in [5], 55.7%; in [6], 73.4%. Further, the growth in test [7] is 62.2%; in test [8], 5.63% (active); in [9], 86.7%; in test [10], 55.3%; in test [11], 8.86% (active); in [12], 51.7%. The growth was 52.4% in test [13]; -44% (active) in [14]; 52.8% in test [15]; -46.1% (active) in test [16]; -31.5% (active) in test [17]; 73% in [18]. Besides, in test [19], the growth was -23.1% (active).
